PLK1 PBD block – blocks phosphopeptide binding to human PLK1 polo-box domain | Potency, µM, without a hit: max response, negative = inhibition, usual class: inhibitors | AID 720504 | Plk1 PBD binding of FITC phosphopeptide, fluorescence polarization | P53350 | 360,000 tested, 2.8% active; further: series mostly up to about 57 µM; on the % scale 0 is the no-effect control and ±100 the full control effect; nearly all actives have a fitted effect of over 65% in size
JMJD2A Tudor – inhibitors of human JMJD2A Tudor domain | O75164 | AlphaScreen JMJD2A-Tudor / H3K4me3 peptide binding | Potency, µM (highest dose often 114 µM), for the others: at the top dose activity change, negative = inhibition, actives largely listed as inhibitors | 390,000 tested, 4.4% active | AID 504339; further: on the % scale 0 is the no-effect control and ±100 the full control effect; nearly all actives have a fitted effect of over 50% in size
Sfp PPTase inh – blocks B. subtilis Sfp PPTase activity; Q9F4F7; Biochemical Sfp PPTase activity, qHTS; Potency, µM, for the others: largest response in the series, negative = inhibition, hits mostly inhibitors; 310,000 tested, 3.5% active; AID 1490;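 further: the enzyme is Sfp with the accession as filed and its product quenches rhodamine fluorescence; 0% = enzyme reaction without inhibitor and -100% = no enzyme wells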
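Fluorescence-quenching assay with 15 nM Sfp, 5 uM rhodamine-CoA and 12.5 uM BHQ-2-labelled ybbR peptide in pH 7.6 Hepes/MgCl2 buffer. Enzyme was pre-incubated with compound for 15 min at room temperature. Rate was taken from the 30-min fluorescence change (525/598 nm).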
G9a inh – blocks human histone lysine methyltransferase G9a. Q96KQ7. G9a H3K9 monomethylation, AlphaScreen, 2 h. Potency, µM (series often up to 102 µM), inactives show top-dose activity, negative = inhibition, usual class: inhibitors. 350,000 tested, 8.8% active; further: on the % scale 0 is the no-effect control and ±100 the full control effect; nearly all actives have a fitted effect of over 75% in size
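G9a (20 nM) was preincubated 15 min with compound, then reacted 2 h at room temperature with 500 nM biotin-H3K9 peptide and 20 µM SAM. Monomethyl-H3K9 detected by AlphaScreen using anti-H3K9me1 antibody.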
HP1b binding inh – blocks HP1-beta chromodomain binding to methylated histone tails | P83916 | AlphaScreen HP1-beta / biotin-H3K9me3 peptide binding | Potency, µM (doses to about 114 µM), for inactives: top-dose activity change, negative = inhibition, actives largely listed as inhibitors | 390,000 tested, 0.56% active; further: nearly all actives have a fitted effect of over 70% in size
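Compound inhibition of the preformed complex between 50 nM HP1-beta and 50 nM biotinylated H3K9me3 peptide was read by AlphaScreen. Buffer was PBS pH 7.4 with 0.01% Tween-20. Incubations ran 30 min at room temperature, with 10 ug/mL donor/acceptor beads.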
BAZ2B block – inhibitors of human BAZ2B bromodomain; Potency, µM (top dose mostly 114 µM), without a hit: at the top dose activity change, negative = inhibition, actives largely listed as inhibitors; Q9UIF8; AlphaScreen BAZ2B-H3K14Ac peptide displacement; 360,000 tested, 4.4% active; further: on the % scale 0 is the no-effect control and ±100 the full control effect; nearly all actives have a fitted effect of over 60% in size
Target sequence (Q9UIF8 whole entry, looked up): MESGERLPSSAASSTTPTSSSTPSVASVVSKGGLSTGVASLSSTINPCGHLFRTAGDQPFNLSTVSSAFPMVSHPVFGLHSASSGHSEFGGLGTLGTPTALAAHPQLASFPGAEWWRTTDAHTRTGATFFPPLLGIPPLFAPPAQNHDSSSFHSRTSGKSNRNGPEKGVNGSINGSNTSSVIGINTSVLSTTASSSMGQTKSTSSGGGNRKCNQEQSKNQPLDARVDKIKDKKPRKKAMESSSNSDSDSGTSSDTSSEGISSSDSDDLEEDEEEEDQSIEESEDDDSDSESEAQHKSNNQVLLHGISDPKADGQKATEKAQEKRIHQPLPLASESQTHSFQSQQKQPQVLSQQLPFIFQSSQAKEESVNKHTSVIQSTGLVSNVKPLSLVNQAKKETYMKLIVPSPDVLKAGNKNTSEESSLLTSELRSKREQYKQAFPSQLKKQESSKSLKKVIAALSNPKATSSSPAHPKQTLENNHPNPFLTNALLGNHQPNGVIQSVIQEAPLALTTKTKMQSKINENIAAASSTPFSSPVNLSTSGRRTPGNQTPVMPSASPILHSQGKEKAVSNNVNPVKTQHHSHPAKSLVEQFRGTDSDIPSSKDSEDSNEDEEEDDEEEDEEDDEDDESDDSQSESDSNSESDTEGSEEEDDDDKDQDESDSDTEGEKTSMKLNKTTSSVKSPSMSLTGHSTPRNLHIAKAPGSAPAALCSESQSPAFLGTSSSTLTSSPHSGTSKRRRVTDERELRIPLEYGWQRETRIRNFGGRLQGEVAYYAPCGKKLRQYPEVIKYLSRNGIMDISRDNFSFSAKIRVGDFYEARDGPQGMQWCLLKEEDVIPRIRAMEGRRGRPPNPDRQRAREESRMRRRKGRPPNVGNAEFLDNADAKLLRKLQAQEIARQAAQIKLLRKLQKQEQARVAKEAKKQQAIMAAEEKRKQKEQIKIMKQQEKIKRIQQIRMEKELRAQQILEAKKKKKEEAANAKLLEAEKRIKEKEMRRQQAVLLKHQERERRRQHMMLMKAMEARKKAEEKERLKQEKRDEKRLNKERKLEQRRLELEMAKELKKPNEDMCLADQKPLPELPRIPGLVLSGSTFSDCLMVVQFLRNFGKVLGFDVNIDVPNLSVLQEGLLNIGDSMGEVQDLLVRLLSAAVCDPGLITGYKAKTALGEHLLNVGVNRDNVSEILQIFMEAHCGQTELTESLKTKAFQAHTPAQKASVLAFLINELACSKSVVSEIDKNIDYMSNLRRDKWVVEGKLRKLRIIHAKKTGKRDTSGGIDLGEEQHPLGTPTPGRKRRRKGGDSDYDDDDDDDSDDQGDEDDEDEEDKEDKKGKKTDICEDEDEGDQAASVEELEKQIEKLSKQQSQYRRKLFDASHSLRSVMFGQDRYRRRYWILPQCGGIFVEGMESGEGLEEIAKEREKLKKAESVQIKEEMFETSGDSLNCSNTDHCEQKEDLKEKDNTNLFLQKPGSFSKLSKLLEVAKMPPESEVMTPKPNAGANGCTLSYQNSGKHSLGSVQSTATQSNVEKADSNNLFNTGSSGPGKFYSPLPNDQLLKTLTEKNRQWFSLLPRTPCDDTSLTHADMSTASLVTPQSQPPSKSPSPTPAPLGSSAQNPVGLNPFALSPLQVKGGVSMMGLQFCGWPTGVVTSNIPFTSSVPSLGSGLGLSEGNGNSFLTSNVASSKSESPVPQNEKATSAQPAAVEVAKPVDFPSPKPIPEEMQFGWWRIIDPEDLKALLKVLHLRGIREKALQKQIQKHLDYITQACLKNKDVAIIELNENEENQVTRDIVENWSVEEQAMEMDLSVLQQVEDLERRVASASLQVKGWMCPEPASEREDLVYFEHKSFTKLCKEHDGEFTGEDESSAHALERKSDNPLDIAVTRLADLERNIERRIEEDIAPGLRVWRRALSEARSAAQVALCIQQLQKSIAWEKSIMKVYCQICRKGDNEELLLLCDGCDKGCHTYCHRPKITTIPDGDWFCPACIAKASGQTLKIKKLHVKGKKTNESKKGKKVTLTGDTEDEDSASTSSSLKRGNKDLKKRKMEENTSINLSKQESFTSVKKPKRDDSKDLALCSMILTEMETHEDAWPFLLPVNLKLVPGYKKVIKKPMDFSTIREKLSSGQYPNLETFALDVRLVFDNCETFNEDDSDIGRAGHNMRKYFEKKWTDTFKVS
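Compounds, titrated to a top concentration of 110 uM, were incubated 30 min at room temperature with preformed BAZ2B/acetyl-K14 H3 peptide complex (50 nM each). Proximity signal was measured by AlphaScreen after 20 min with beads.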
An asterisk follows results filed as active; ? = inconclusive; nt = not tested or not shown; ! = not confirmed by another sample; [ ] = dose if it differs, or a comment. In the library only some 12% were active in any assay of this set; here they are far more common. The call rests on the fitted dose curve; in most records, active means well fitted curve in the direction sought with a large enough effect; inconclusive means small, poorly fitted or top-dose-only effect, or another doubt; inactive means no such curve, though single readings can be large; an effect the other way counts as inactive or inconclusive. Potency means the concentration at half of the fitted maximal effect.

SMILES	PLK1 PBD block	JMJD2A Tudor	Sfp PPTase inh	G9a inh	HP1b binding inh	BAZ2B block
NC1(C(=O)O)CC1	-5%	3.2µM*	56µM*	7.1µM*!	28%	nt
CC(C)(C)C(=O)N1CCN(c2ccc(Cl)cc2[N+](=O)[O-])CC1	2%	-30%	-2%	2%[59 µM]	-21%	?
O=C(CSc1nnc(-c2ccncc2)n1-c1ccccc1)Nc1ccc(Br)cc1	nt	11%	nt	-7%[59 µM]	4%	3%
C=C1/C(=C\C=C2/CCC[C@]3(C)[C@@H]([C@H](C)/C=C/[C@@H](O)C4CC4)CC[C@@H]23)C[C@@H](O)C[C@@H]1O	nt	nt	-6%	-2%[12.7 µM]	nt	nt
COc1ccc(NC(=O)c2ccccc2Cl)c(NC(=O)c2ccco2)c1	-13%	-13%	8%	?	27%	-24%
O=c1c2ccccc2nc2n1CCO2	-10%	-4%	27%	-3%	12%	5%
Cc1ccc(N2CCN(/N=C/c3ccccc3)CC2)cc1	-5%	-26%	19%	2%	13%	-37%
[O-]/C(=C(\C(=S)Nc1ccc(SC(F)F)cc1)[n+]1ccccc1)c1ccc(Cl)cc1Cl	-4%	?	14%	35µM*	-6%	?
CCN(CC)CCNC(=O)c1cn(CC)c2ccc(S(=O)(=O)N3CCc4ccccc4C3)cc2c1=O	27µM*	-29%	12%	-5%[59 µM]	12%	-6%
Cc1ccc(C(=O)N(Cc2ccco2)Cc2ccco2)cc1	nt	-29%	nt	?	13%	?
CCOc1ccc(OCC)c(NC(=O)CN2CCN(c3cccc(C)c3C)CC2)c1	4%	1.6µM*	?	?	?	?
c1ccc(-c2nn3c(Cn4nnc5ccccc54)nnc3s2)nc1	27µM*	?	16µM*	?	-28%	-31%
CCOC(=O)C1=C(C)NC(C)=C(C(=O)OCC)C1c1ccc(OC)c(OC)c1	-8%	nt	nt	nt	nt	nt
COc1ccc(Nc2c(-c3ccc(Cl)cc3)nc3cnccn23)cc1OC	nt	56µM*	nt	13µM*	-37%	45µM*
COc1cc(/C=C2/C(=N)N3C(=NC2=O)SN=C3S(C)(=O)=O)ccc1OS(=O)(=O)c1ccc(C)cc1	27µM*	56µM*	-12%	?	-17%	?
CC1=CC(=C(C#N)c2nc3ccccc3s2)C=C(C)N1CC1CCCO1 (stereo not given)	27µM*	31%	-8%	18%	80%	22%
COc1cccc(C(=O)Nc2ccc3nc(SCc4ccc(C)cc4)sc3c2)c1	nt	3%	nt	5%[59 µM]	81%	-16%
O=C(NCCN1CCCCC1)Nc1ccc(F)cc1F	-3%	2%	23%	45%	43%	-2%
O=C(c1ccccc1[N+](=O)[O-])n1cnc2ccccc21	-5%	-26%	10%	?	0%	?
CC(C)(C)OC(=O)N/N=C\c1cccnc1	-21%	-15%[11.4 µM]	12%	1.3µM*	3%	-31%
NC(=O)COc1ccc(-c2noc(COc3ccc(Cl)cc3)n2)cc1	nt	-5%	nt	-4%[59 µM]	44%	10%[57.1 µM]
Cc1ccc(C(C)C)c(OCCNCc2ccccc2)c1	-1%	28µM*	-19%	nt	27%	?
CCOC(=O)c1c(O)c(Cl)c(C)[nH]c1=O	27µM*	79µM*	19%	-10%	5%	nt
O=C(COC(=O)c1ccc(S(=O)(=O)N2CCCC2)cc1)Nc1cccc(F)c1	-11%	-23%	nt	5µM*	31%	14%
O=C(CNC1CCCCC1)Nc1cccc(C(F)(F)F)c1	-4%	-17%	8%	nt	21%	6%
SMILES	PLK1 PBD block	JMJD2A Tudor	Sfp PPTase inh	G9a inh	HP1b binding inh	BAZ2B block
CCOC(=O)C1=C(N)n2c(s/c(=C/c3ccco3)c2=O)=C(C(=O)OC)C1c1ccco1 (stereo not given)	-19%	56µM*	16µM*	?	?	?
CC(=O)Nc1ccc(S(=O)(=O)Nc2nnc(C3CCCCC3)s2)cc1	24µM*	-9%	3%	?	-7%	7%
COC(=O)CSCC(=O)Nc1nnc(-c2ccccc2C)s1	3%	8%	8%	-36%	41%	nt
COc1ccccc1NS(=O)(=O)c1ccc2c(c1)CCN2C(=O)CCC(=O)O	-13%	-3%	-5%	-40%	21%	16%
CC(=O)OCC1=C(C(=O)O)N2C(=O)C(NC(=O)CCn3nc(C(F)(F)F)c(Br)c3C3CC3)C2SC1 (stereo not given)	?	-21%	-3%	40µM*	2%	0%
CCOC(=O)c1ccc(N2C(=O)c3n[nH]c(-c4ccco4)c3C2c2ccc(C)cc2)cc1 (stereo not given)	nt	?	nt	11µM*	-28%	nt
CCOc1ccc(NC(=O)COC(=O)Cc2ccc(S(=O)(=O)N3CCOCC3)s2)cc1	-2%	-31%	7%	40µM*	8%	?
Cc1cccc(OCC(=O)NN2C(=O)C3C4C=CC(O4)C3C2=O)c1 (stereo not given)	-4%	-11%	40µM*	8.9µM*	0%	-12%
COc1ccc(C(=O)CCN2CCN(c3ccc(OC)cc3)CC2)cc1	-24%	-31%	-3%	40µM*	9%	?
CCOc1ccc(NC(=O)C(C)NS(=O)(=O)c2ccc(NC(C)=O)cc2)cc1 (stereo not given)	27µM*	-14%	5%	?	32%	nt
CC(C)CO/N=C1/C[C@@H](O)[C@@H](O)[C@@H]2[C@@H]3C(=O)N(C(C)(C)C)C(=O)[C@H]3CC[C@H]12	nt	nt	14%	nt	nt	nt
CCN(CC)C(=O)C1=C(C)NC(=S)NC1c1ccc(C)s1 (stereo not given)	-17%	-10%	2%	-3%	28%	-11%
O=C1C=C(c2ccoc2)N2CCC[C@H]2C1	-1%	-9%	nt	nt	20%	nt
COc1ccc2[nH]c(C(=O)O)c(NS(=O)(=O)c3ccc(OC)c(OC)c3)c2c1	?	?	-13%	?	-2%	?
CCOC(=O)N1CCN(Cc2cc(Cl)c3cccnc3c2O)CC1	-1%	22µM*	?	nt	6%	10µM*
O=C(NCCCc1ccncc1)C1CCC(=O)N(Cc2cccc(F)c2)C1 (stereo not given)	30µM*	-20%	16%	11%	9%	-2%
CCN(CC)c1ccc(/C=C2/C(=O)ON=C2C)cc1	?	45µM*	-16%	45µM*	?	40µM*
NC(=O)c1ccsc1NC(=O)CCS(=O)(=O)c1ccccc1	-7%	-11%	11%	5%[12.7 µM]	25%	-21%
CN(C)C(=O)C[C@@H]1CC[C@@H](NC(=O)C2CCC2)[C@@H](CO)O1	0%	nt	nt	nt	nt	nt

Compound activity deposited in PubChem BioAssay by National Center for Advancing Translational Sciences (NCATS).
